Bioassay records from PubChem BioAssay.
Rows were chosen to be rich in hits. Some 2.4% of all compounds tested hit in one or more screens of this group.
ADAM17 inh: inhibitors of human ADAM17. inhibition, % at 6.95 µM. recombinant ADAM17, EDANS/DABCYL FRET peptide cleavage. 370,000 compounds, 0.83% hits;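 active = inhibition above the mean of compounds lying between control limits plus 3 SD, set per campaign, cut at about 8.5% in these data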
NRP1-CendR mod: NRP-1/CendR interaction modulation; 360,000 compounds, 0.85% hits; inhibition, % at 25 µM; FAM-RPARPAR peptide binding to NRP-1, fluorescence polarization;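 active = inhibition or corrected inhibition above about 18%, plus a signal ratio from 0.5 to 1.5, limit read from the data, passing the limit was not always enough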
ADAM10 inh: ADAM10 inhibition, QFRET primary screen | O14672 | recombinant ADAM10, EDANS/DABCYL FRET peptide cleavage, 3 h | inhibition, % at 7 µM | 370,000 compounds, 0.62% hits;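 active = inhibition above a per-campaign cutoff equal to the mean of compounds falling between control-based bounds plus 3 SD, cut at about 20% in these data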
A3A deaminase: human APOBEC3A DNA deaminase inhibition | P31941 | recombinant A3A, FAM/TAMRA ssDNA deamination fluorescence | inhibition, % at 20 µM | 330,000 compounds, 0.41% hits | AID 493011;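 active = at least 40% inhibition at 20 µM here, with at most 30% in a related deaminase screen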
A3G deaminase: APOBEC3G (human) deaminase inhibition; recombinant A3G, ssDNA deamination FAM/TAMRA fluorescence; inhibition, % at 20 µM; 330,000 compounds, 0.28% hits; AID 493012;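 active = inhibition of at least 40% at 20 µM, with no more than 30% in the related APOBEC3A deaminase screen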
Target sequence (Q9HC16 whole entry, looked up): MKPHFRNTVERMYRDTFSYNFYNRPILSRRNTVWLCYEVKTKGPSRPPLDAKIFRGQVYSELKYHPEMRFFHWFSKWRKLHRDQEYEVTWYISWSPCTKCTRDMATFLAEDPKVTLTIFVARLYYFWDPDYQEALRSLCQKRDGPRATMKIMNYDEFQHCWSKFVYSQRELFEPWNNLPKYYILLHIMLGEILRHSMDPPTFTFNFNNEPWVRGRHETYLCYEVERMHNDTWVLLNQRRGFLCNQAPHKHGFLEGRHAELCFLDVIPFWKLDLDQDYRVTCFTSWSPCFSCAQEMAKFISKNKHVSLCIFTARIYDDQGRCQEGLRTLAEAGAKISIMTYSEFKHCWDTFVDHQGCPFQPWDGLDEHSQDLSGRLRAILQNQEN
ADAM10 confirm: human ADAM10 inhibition, confirmation; shares compounds with ADAM10 inh; ADAM10 QFRET peptide cleavage, EDANS fluorescence; inhibition, % at 6.95 µM; 2,100 compounds, 1% hits; AID 743208;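 active = inhibition above about 20% chosen separately for each screening run, limit read from the data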
ADAM17 ctr: inhibits human ADAM17 in ADAM10 exosite counter-screen; shares compounds with ADAM10 inh; ADAM17 QFRET peptide cleavage, EDANS fluorescence; inhibition, % at 6.95 µM; 2,100 compounds, 0.5% hits;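 active = mean triplicate inhibition above the solvent-only control wells' mean plus 3 SD, cut at about 12% in these data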
Each line names hits and unclear results; the compound was inactive in the other large screens (follow-up assays come after a bar, where shown).

COc1cccc(C(=O)Nc2cc(S(=O)(=O)N3CCOCC3)ccc2N2CCOCC2)c1	none (no result: A3A deaminase, A3G deaminase)
Cc1ccc(NC(=O)[C@H]2CC(=O)O[C@@H]2c2ccccc2)cc1C	none (no result: NRP1-CendR mod, A3A deaminase, A3G deaminase)
O=[N+]([O-])c1ccc(CN2CCOCCOCCN(Cc3ccc([N+](=O)[O-])cc3Cl)CCOCC2)c(Cl)c1	none (no result: NRP1-CendR mod, A3A deaminase, A3G deaminase)
CCO[C@@H]1OC(C(=O)NCc2nc3ccccc3[nH]2)=C[C@H](c2csc3ccccc23)[C@H]1CCCO	ADAM10 inh 20 | ADAM10 confirm inactive | ADAM17 ctr inactive
CC1(C(=O)NCc2cccc3ccccc23)CCN1Cc1ccccc1OC(F)F (centres undefined)	ADAM10 inh 20.9 (no result: A3A deaminase, A3G deaminase) | ADAM10 confirm inactive | ADAM17 ctr inactive
COc1cc(C(=O)NNC(=S)NC(=O)c2ccc3c(c2)OCO3)cc(OC)c1OC	ADAM10 inh 21.9 | ADAM10 confirm inactive | ADAM17 ctr inactive
CC(C)c1ccc(OCC(=O)NCc2ccccc2)cc1	NRP1-CendR mod 52, ADAM10 inh 78 | ADAM10 confirm inactive | ADAM17 ctr inactive
O=C(Nc1ccccc1Cl)O[C@@H]1CC[C@@]23CCCN2C(=O)CCC[C@H]3C1	none (no result: NRP1-CendR mod, A3A deaminase, A3G deaminase)
CCOC(=O)N1CCN(CCC(=O)Nc2ccc(OC)cc2)CC1	ADAM10 inh 71 | ADAM10 confirm inactive | ADAM17 ctr inactive
O=C(CSc1nc2ncccc2[nH]1)NCc1ccco1	none
CCOc1ccc(NC(=S)N(Cc2ccc(Cl)cc2)Cc2ccco2)cc1	ADAM10 inh 24 | ADAM10 confirm inactive | ADAM17 ctr inactive
O=S1(=O)c2c(cccc2N2CC[C@H](O)C2)O[C@H]2CCN1C2	none (no result: NRP1-CendR mod, A3A deaminase, A3G deaminase)
O=C(Oc1cccc(NC(=O)c2ccco2)c1)c1ccc(Br)c(S(=O)(=O)N2CCCCC2)c1	ADAM17 inh 12.6, ADAM10 inh 27.8 | ADAM10 confirm inactive | ADAM17 ctr inactive
CCCCC(=O)N1CCN(C(=O)c2ccc3nc(C)n(C4CCCC4)c3c2)CC1	none (no result: NRP1-CendR mod, A3A deaminase, A3G deaminase)
COC(CNC(=O)[C@H](Cc1c[nH]c2ccccc12)NC1(C(=O)NC2CCCCC2)CCCCC1)OC	none (no result: NRP1-CendR mod, A3A deaminase, A3G deaminase)
C[C@@H]1ON(C)[C@H]2C[C@H]3c4[nH]c5c(-c6ccc(C(F)(F)F)cc6)cccc5c4CCN3C(=O)[C@@H]12	none (no result: NRP1-CendR mod, A3A deaminase, A3G deaminase)
O=C(C1CCN(S(=O)(=O)c2cnc[nH]2)CC1)N1CCN(c2ccc([N+](=O)[O-])cc2)CC1	ADAM10 inh 44.9 | ADAM10 confirm inactive | ADAM17 ctr inactive
CC(C)N1CCN(S(=O)(=O)c2ccc3ccccc3c2)CC1	none
Cc1cnn(CCC(=O)NNC(=S)Nc2ccc(F)cc2)c1	ADAM10 inh 20 | ADAM10 confirm inactive | ADAM17 ctr inactive
CN1CCN(S(=O)(=O)c2ccc(NC(=O)c3ccccc3Cl)cc2)CC1	none
CC[C@]12c3[nH]c4ccc(Cl)cc4c3CCN1C(=O)[C@@H](CC(=O)NCc1cccc(C(F)(F)F)c1)C[C@@H]2C(=O)N1CCN(C(=O)c2ccco2)CC1	ADAM10 inh 23 | ADAM10 confirm inactive | ADAM17 ctr inactive
Cc1ccc(C)c(OCc2cc(C(=O)NC(c3ccccn3)C(F)(F)F)no2)c1 (centres undefined)	ADAM10 inh 21.0 | ADAM10 confirm inactive | ADAM17 ctr inactive
Cc1n[nH]c(C)c1N=Nc1ccc(Br)cc1	ADAM10 inh 21 | ADAM10 confirm inactive | ADAM17 ctr inactive
O=C(C[n+]1cccc(C(=O)Nc2ccccc2)c1)c1ccc(Cl)cc1	none (no result: A3A deaminase, A3G deaminase)
C/C=C/COC(=O)c1[nH]c2c(c1C)C(=O)CC(c1ccc(N(C)C)cc1)C2 (centres undefined)	ADAM10 inh 65 | ADAM10 confirm inactive | ADAM17 ctr inactive
Cc1ccc(-c2noc(CN(C(=O)C(c3ccccc3)c3ccccc3)C(C)C)n2)cc1	ADAM10 inh 20.1 | ADAM10 confirm inactive | ADAM17 ctr inactive
CCC(CO)Oc1cc(NCc2ccc(Cl)cc2)c2ncn(C(C)C)c2c1 (centres undefined)	none
CCOP(=O)(OCC)C(NC(=O)Nc1ccc(Cl)c(Cl)c1)c1ccccc1 (centres undefined)	ADAM10 inh 22.0 | ADAM10 confirm inactive | ADAM17 ctr inactive
COc1cccc(NC(=O)Nc2c(-c3ccc(C(F)(F)F)cc3)nc3ncccn23)c1	none (no result: NRP1-CendR mod, A3A deaminase, A3G deaminase)
